Test: qHTS profiling of the MIPE4 collection as inhibitors of Plasmodium falciparum (DD2) proliferation (AID 743345)
Settings: P. falciparum Dd2 in erythrocytes, SYBR Green DNA, 72 h; at 28.5 µM (top of the series) unless noted
How it was run: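 Parasite DNA was quantified by SYBR Green I fluorescence (ex 485, em 535 nm) after overnight lysis in saponin/Triton buffer at room temperature. Cultures at 0.3% parasitemia and 2.5% hematocrit were first exposed to compound for 72 h at 37 C; signals were normalised to artemisinin (0.29 uM) and vehicle wells.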

Q: For `Clc1ccc(CCC(Cn2ccnc2)Sc2c(Cl)cccc2Cl)cc1` (stereo not drawn), which parasite growth remaining, % of DMSO control (lower = more inhibition) is on record?
A: 6.42%

Q: Which parasite growth remaining, % of DMSO control (lower = more inhibition) does the source give for `C=C1C(=O)OC2C=C(C)CCC=C(C)CCC12` (stereo not drawn) here?
A: 104%

Q: With `NC(=O)c1cnc(-c2ccc(C3(N)CCC3)cc2)c(-c2ccccc2)c1` as the molecule, how does the parasite growth remaining, % of DMSO control (lower = more inhibition) read?
A: 65.3%

Q: For `CC(=O)OC1C(C)OC(Oc2c(-c3ccc(O)cc3)oc3cc(O)cc(O)c3c2=O)C(O)C1OC(C)=O` (stereo not drawn), which parasite growth remaining, % of DMSO control (lower = more inhibition) is on record?
A: 72.5%

Q: For `NC(=O)c1cccc2[nH]c(-c3ccc([C@H]4CCCN4)cc3F)nc12`, which parasite growth remaining, % of DMSO control (lower = more inhibition) is on record?
A: 43.5%

Q: With `CC1(C)CCC(CN2CCN(c3ccc(C(=O)NS(=O)(=O)c4ccc(NCC5CCOCC5)c([N+](=O)[O-])c4)c(Oc4cnc5[nH]ccc5c4)c3)CC2)=C(c2ccc(Cl)cc2)C1` as the molecule, how does the parasite growth remaining, % of DMSO control (lower = more inhibition) read?
A: 76.7%

Q: Which parasite growth remaining, % of DMSO control (lower = more inhibition) does the source give for `O=C(O)C=Cc1ccc(O)c(O)c1` here?
A: 82.5%

Q: Which parasite growth remaining, % of DMSO control (lower = more inhibition) does the source give for `O=C(NCc1ccccc1)c1csc(Nc2ccncn2)n1` here?
A: 79.6%

Q: With `CO[C@H]1C=CC=C(C)C(=O)NC2=CC(=O)C(NCCN(C)C)=C(C[C@@H](C)C[C@H](OC)[C@@H](O)[C@@H](C)C=C(C)[C@@H]1OC(N)=O)C2=O` as the molecule, how does the parasite growth remaining, % of DMSO control (lower = more inhibition) read?
A: 6.82%

Q: Which parasite growth remaining, % of DMSO control (lower = more inhibition) does the source give for `C[N+](C)(C)CC(=O)O` here?
A: 96.1%

Q: Which parasite growth remaining, % of DMSO control (lower = more inhibition) does the source give for `Cc1c(O)cccc1C(=O)N[C@@H](CSc1ccccc1)[C@H](O)CN1C[C@H]2CCCC[C@@H]2C[C@@H]1C(=O)NC(C)(C)C` here?
A: 36%

Q: For `CN[C@@H](C)C(=O)N[C@H]1CN(C(=O)CC(C)C)CC[C@H]2CC[C@@H](C(=O)NC(c3ccccc3)c3ccccc3)N2C1=O`, which parasite growth remaining, % of DMSO control (lower = more inhibition) is on record?
A: 55%

Q: For `CC(=NNC(=S)N1CCC1)c1ccccn1`, which parasite growth remaining, % of DMSO control (lower = more inhibition) is on record?
A: 5.88%

Q: For `NC(=O)[C@@H](CCC(F)(F)F)N(Cc1ccc(-c2ncon2)cc1F)S(=O)(=O)c1ccc(Cl)cc1`, which parasite growth remaining, % of DMSO control (lower = more inhibition) is on record?
A: 88.9%

Q: For `O=c1cc(CN2CCOCC2)occ1OCCCCCSc1ccnc2cc(C(F)(F)F)ccc12`, which parasite growth remaining, % of DMSO control (lower = more inhibition) is on record?
A: 56.7%

Q: For `CC=CCC(C)C(O)C1C(=O)NC(CC)C(=O)N(C)CC(=O)N(C)C(CC(C)C)C(=O)NC(C(C)C)C(=O)N(C)C(CC(C)C)C(=O)NC(C)C(=O)NC(C)C(=O)N(C)C(CC(C)C)C(=O)N(C)C(CC(C)C)C(=O)N(C)C(C(C)C)C(=O)N1C` (stereo not drawn), which parasite growth remaining, % of DMSO control (lower = more inhibition) is on record?
A: 6.98%

Q: Which parasite growth remaining, % of DMSO control (lower = more inhibition) does the source give for `CC(C)=CC[C@@H](O)C1=CC(=O)c2c(O)ccc(O)c2C1=O` here?
A: 5.8%

Q: Which parasite growth remaining, % of DMSO control (lower = more inhibition) does the source give for `O=c1cc(N2CCOCC2)oc2c(-c3cccc4c3sc3ccccc34)cccc12` here?
A: 28.4%

Q: Which parasite growth remaining, % of DMSO control (lower = more inhibition) does the source give for `NC1=N[C@@]2(c3cc(NC(=O)c4ccc(F)cn4)ccc3F)COC[C@@H]2CS1` here?
A: 20.8%

Q: For `COc1ccc2cc(-c3nc(-c4ccc(S(C)=O)cc4)[nH]c3-c3ccncc3)ccc2c1` (stereo not drawn), which parasite growth remaining, % of DMSO control (lower = more inhibition) is on record?
A: 9.3%

Q: With `O=C(O)[C@H]1O[C@H](Oc2cc3oc(-c4ccccc4)cc(=O)c3c(O)c2O)[C@H](O)[C@@H](O)[C@H]1O` as the molecule, how does the parasite growth remaining, % of DMSO control (lower = more inhibition) read?
A: 89%

Q: For `O=C(O)c1ccccc1C(=O)Nc1ccc(-c2ccccc2)cc1`, which parasite growth remaining, % of DMSO control (lower = more inhibition) is on record?
A: 104%

Q: For `CO[C@H]1C[C@@H]2CC[C@@H](C)[C@@](O)(O2)C(=O)C(=O)N2CCCC[C@@H]2C(=O)O[C@H]([C@H](C)C[C@@H]2CC[C@H](OCCO)[C@H](OC)C2)CC(=O)[C@H](C)C=C(C)[C@@H](O)[C@@H](OC)C(=O)[C@H](C)C[C@H](C)C=CC=CC=C1C`, which parasite growth remaining, % of DMSO control (lower = more inhibition) is on record?
A: 7.69%

Q: With `NC1CCC(Nc2nc(Nc3ccc(C(=O)N4CCCCC4)cc3)c3ncn(-c4cccc(F)c4)c3n2)CC1` (stereo not drawn) as the molecule, how does the parasite growth remaining, % of DMSO control (lower = more inhibition) read?
A: 89.1%

Q: Which parasite growth remaining, % of DMSO control (lower = more inhibition) does the source give for `Cc1ccn(-c2ccc(-c3ncco3)cc2)c(=O)c1-c1ccc2nc(N)ncc2c1` here?
A: 78.6%

Q: For `N#Cc1ccc(NC(=O)Nc2ccccc2Br)c2n[nH]nc12`, which parasite growth remaining, % of DMSO control (lower = more inhibition) is on record?
A: 65.9%

Q: With `COc1ccc2cccc(CCNC(C)=O)c2c1` as the molecule, how does the parasite growth remaining, % of DMSO control (lower = more inhibition) read?
A: 101%

Q: With `COc1ccc(-c2coc3cc(O)ccc3c2=O)cc1` as the molecule, how does the parasite growth remaining, % of DMSO control (lower = more inhibition) read?
A: 8.21%

Q: With `NC(=O)NN=Cc1ccc([N+](=O)[O-])o1` as the molecule, how does the parasite growth remaining, % of DMSO control (lower = more inhibition) read?
A: 48.9%

Q: With `Cc1nnc(C(C)C)n1C1C[C@H]2CC[C@@H](C1)N2CC[C@H](NC(=O)C1CCC(F)(F)CC1)c1ccccc1` (stereo partly drawn) as the molecule, how does the parasite growth remaining, % of DMSO control (lower = more inhibition) read?
A: 100%

Q: Which parasite growth remaining, % of DMSO control (lower = more inhibition) does the source give for `CN(C)C1CCN(C(=O)c2ccc(NC(=O)Nc3nc(N4CCOCC4)nc(N4CCOCC4)n3)cc2)CC1` here?
A: 7.83%

Q: For `Cc1c[nH]c(C=C2C(=O)Nc3ccccc32)c1CCC(=O)O`, which parasite growth remaining, % of DMSO control (lower = more inhibition) is on record?
A: 38.5%

Q: For `O=C(O)c1c(Cl)c(Cl)c(Cl)c(Cl)c1-c1c2cc(I)c(=O)c(I)c-2oc2c(I)c(O)c(I)cc12`, which parasite growth remaining, % of DMSO control (lower = more inhibition) is on record?
A: 97.1%

— PubChem BioAssay (NCATS)
